The results in this text go back to PubChem BioAssay (NCATS).

Inconclusive results are not listed. Unmarked numbers belong to inactive results. The source made the active and inactive calls. Calls come from the whole dose curve; as a rule, active = well fitted curve in the direction sought with a large enough effect; inconclusive = small, poorly fitted or top-dose-only effect, or another doubt; inactive = no such curve, though single readings can be large; an effect the other way counts as inactive or inconclusive.

Assay [1] has as its target Aldehyde dehydrogenase, mitochondrial (Homo sapiens) (UniProt P05091). Briefly: qHTS for Inhibitors of the Aldehyde Dehydrogenase Family (ALDH2) Primary screen (AID 2061308).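 Note: plate controls were vehicle for no effect and reference inhibitor for full effect; nearly all actives have a fitted effect of over 55% in size.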
Assay [2] deals with Retinaldehyde dehydrogenase 3 (Homo sapiens) (UniProt P47895). Put plainly: qHTS for Inhibitors of the Aldehyde Dehydrogenase Family (ALDH1A3) Primary screen (AID 2061315).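 Note: plate controls were DMSO vehicle for no effect and reference inhibitor for full effect.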
Assay [3] can be described thus: BET inhibitor-based combinations targeting novel dependencies in MECOM-rearranged (r) AML: SET-2 cell line (AID 2202231).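 For viability: plate controls were DMSO treated cells for no effect and wells without cells for full effect.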 Note: nearly all actives have a fitted effect of over 35% in size. Note: potency is the fitted concentration of half-maximal effect. Particulars: SET-2 AML cells viability, CellTiter-Glo luminescence, 48 h; viability: stronger effect = lower value, concentration not given here. The method in brief:
(§1)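 Viability of cells (500 per well) is scored by luminescent CellTiter-Glo at 48 hr post-dosing. Eleven-point titrations are normalized to DMSO and empty controls and reduced to AUC values.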
In general terms: Cellular ATP, detected with luciferase, serves as a proxy for viable cell number.

A short description of assay [4]: BET inhibitor-based combinations targeting novel dependencies in MECOM-rearranged (r) AML: OCI-AML3 cell line (AID 2202232). Note: nearly all actives have a fitted effect of over 35% in size. Note: potency is the fitted concentration of half-maximal effect. Particulars: Potency: OCI-AML3 viability. The method in brief:
as §1

Assay [5] in a line: BET inhibitor-based combinations targeting novel dependencies in MECOM-rearranged (r) AML: MV-4-11 cell line (AID 2202233). Note: nearly all actives have a fitted effect of over 45% in size. Note: potency is the fitted concentration of half-maximal effect. The method, boiled down: (§2)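 Using pin-tool transfer, drugs were added in 11 doses to cells (500/well), incubated 48 hr, and assessed with CellTiter-Glo. Z-AUC is a mean-centring transformation applied separately to each screened line.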
Assay [6] in a line: BET inhibitor-based combinations targeting novel dependencies in MECOM-rearranged (r) AML: UCSD-AML1 cell line (AID 2202235). Note: nearly all actives have a fitted effect of over 40% in size. Note: potency is the fitted concentration of half-maximal effect. The method in brief: as §2
Assay [7] in a line: BET inhibitor-based combinations targeting novel dependencies in MECOM-rearranged (r) AML: AML-191 cell line (AID 2202236; note: nearly all actives have a fitted effect of over 35% in size; note: potency is the fitted concentration of half-maximal effect). The method in brief:
as §1

Assay [8] in a line: BET inhibitor-based combinations targeting novel dependencies in MECOM-rearranged (r) AML: AML-194 cell line (AID 2202237; note: nearly all actives have a fitted effect of over 40% in size; note: potency is the fitted concentration of half-maximal effect). The method in brief: as §1
Assay [9] in a line: BET inhibitor-based combinations targeting novel dependencies in MECOM-rearranged (r) AML: HNT-34 cell line (AID 2202234). Note: nearly all actives have a fitted effect of over 35% in size. Note: potency is the fitted concentration of half-maximal effect. The method in brief: as §2

Take `COc1cc(/C=C/C(=O)O[C@@H]2O[C@H](CO)[C@@H](O)[C@H](O)[C@H]2O)ccc1O`: the Potency result in assay [1] and in assay [2] was “inactive” each time.

What is called viability is a read-out of living cells in per cent, often relative to untreated cells. With `CS(=O)(=O)c1ccc(C2=C(c3ccccc3)C(=O)OC2)cc1`, the Potency result in assay [1], in assay [2], in assay [4], in assay [5], in assay [6] and in assay [7] was “inactive” in each case. The Potency result in assay [8] was “inactive”. In addition, the viability in assay [3] was 95.1%.

Regarding `Cc1n[nH]c(C)c1Cc1sc2c(c1C(=O)N1C[C@H](O)CO1)c(=O)n(C)c(=O)n2CC(C)C`, the Potency result in [1], in assay [2], in assay [5], in assay [6], in assay [7] and in [8] was “inactive” throughout. Moreover, the viability in [3] was 111%.

In the case of `CCCCCCCCCC(=O)N[C@@H](Cc1c[nH]c2ccccc12)C(=O)N[C@H](CC(N)=O)C(=O)N[C@@H](CC(=O)O)C(=O)N[C@@H]1C(=O)NCC(=O)N[C@@H](CCCN)C(=O)N[C@@H](CC(=O)O)C(=O)N[C@H](C)C(=O)N[C@@H](CC(=O)O)C(=O)NCC(=O)N[C@H](CO)C(=O)N[C@@H]([C@@H](C)CC(=O)O)C(=O)N[C@@H](CC(=O)c2ccccc2N)C(=O)O[C@@H]1C`, the Potency entry in assay [1], in assay [2], in [4], in assay [5], in [9] and in assay [6] was “inactive” throughout. Also, the Potency result in assay [7] and in assay [8] was “inactive” each time. Moreover, the viability in assay [3] was 107%.

`CNc1nc(Nc2ccc(C(=O)N3CCOCC3)cc2OC)ncc1Cl`: the Potency result in [1], in [2], in assay [4], in assay [7] and in assay [8] was “inactive” throughout. Also, the viability in [3] is 93.5%.

As for `O=C(CC12CC3CC(CC(C3)C1)C2)Nc1cccc2nc(NCCNCCO)ccc12`, the Potency entry in assay [1], in [2] and in assay [7] was “inactive” throughout. For the same molecule, the viability in assay [3] is 114%.

With `Cc1cc(C)c(NC(=O)N(Cc2ccc3c(c2)Cc2ccccc2-3)C2CCCCCC2)c(C)c1`, the Potency entry in [1] and in [2] was “inactive” in each case.

For the molecule `Cn1c2cc(S(C)=O)sc2c2cnn(Cc3cccc(N)c3)c(=O)c21` (stereo not drawn), the Potency entry in assay [1], in [2], in assay [4], in [5], in assay [9] and in assay [6] was “inactive” each time. Moreover, the Potency entry in assay [7] and in assay [8] was “inactive” each time. The viability in assay [3] is 104%.

Turning to `CC(=O)OCC(=O)[C@@]1(O)CC[C@H]2[C@@H]3CCC4=CC(=O)C=C[C@]4(C)[C@H]3[C@@H](O)C[C@@]21C`, the Potency entry in assay [1], in [2], in assay [5] and in [6] was “inactive” each time. In addition, the viability in [3] was 114%. The Potency in assay [7] is 833 nM (active); in [8], 372 nM (active).

Turning to `CC[C@H]1OC(=O)[C@H](C)C(=O)[C@H](C)[C@@H](OC2O[C@H](C)C[C@H](N(C)C)[C@H]2O)[C@@H](C)C[C@@H](C)C(=O)/C=C/[C@]1(C)O` (stereo partly drawn), the Potency result in [1] and in [2] was “inactive” in each case.

As to `CC1=C(CO)C(=O)O[C@@H]([C@@H](C)[C@H]2CC[C@H]3[C@@H]4C[C@H]5O[C@]56[C@@H](O)C=CC(=O)[C@]6(C)[C@H]4CC[C@]23C)C1`, the Potency entry in assay [1] and in [2] was “inactive” in each case. Besides, the Potency in assay [3] is 590 nM (active); in assay [4], 742 nM (active); in assay [5], 662 nM (active); in assay [9], 118 nM (active); in assay [6] it was 417 nM (active); in assay [8], 372 nM (active).

For `CC[C@]12C=CCN3CC[C@@]4(c5cc([C@@]6(C(=O)OC)C[C@H]7C[C@@H](C(C)(F)F)CN(Cc8c6[nH]c6ccccc86)C7)c(OC)cc5N(C)[C@H]4[C@@](O)(C(=O)OC)[C@@H]1OC(C)=O)[C@@H]32`, the Potency entry in [1] and in assay [2] was “inactive” in each case. The Potency in assay [3] is 783 nM (active); in [5], 197 nM (active); in [6], 139 nM (active); in assay [7], 69.8 nM (active); in [8] it was 139 nM (active).

Consider `COc1ccc(C2(C#N)CCC(C(=O)O)CC2)cc1OC1CCCC1` (stereo not drawn), for which the Potency result in [1], in assay [2], in assay [4], in [6], in assay [7] and in assay [8] was “inactive” in each case. Besides, in [3], the viability was 119%.

Turning to `C[C@@H]1CC[C@]2(C(=O)O[C@@H]3O[C@H](CO)[C@@H](O)[C@H](O)[C@H]3O)CC[C@]3(C)C(=CCC4[C@@]5(C)C[C@@H](O)[C@H](O)C(C)(C)C5CC[C@]43C)C2[C@]1(C)O` (stereo partly drawn), the Potency result in [1] and in [2] was “inactive” in each case.

For the molecule `O=C(Nc1ccccc1-c1cn2c(CN3CCNCC3)csc2n1)c1cnc2ccccc2n1`, the Potency result in assay [1] and in assay [2] was “inactive” each time. Also, the Potency in assay [3] was 8330 nM (active); in assay [4] it was 20900 nM (active); in assay [5], 5250 nM (active); in assay [9], 20900 nM (active); in assay [6], 8330 nM (active); in assay [7], 7420 nM (active). The Potency in assay [8] was 8330 nM (active).

Turning to `CCCS(=O)(=O)Nc1ccc(F)c(C(=O)c2c[nH]c3ncc(Cl)cc23)c1F`, the Potency entry in [1], in [2], in [4] and in assay [8] was “inactive” each time. Besides, the results for the Potency in [3] and in [9] were 16600 nM (active) and 11800 nM (active), respectively.

Consider `CC(=O)Nc1cccc(-n2c(=O)n(C3CC3)c(=O)c3c(Nc4ccc(I)cc4F)n(C)c(=O)c(C)c32)c1`, for which the Potency entry in assay [1] and in [2] was “inactive” in each case. Moreover, the viability in [3] was 89.5%.

For `CC1COC2(OC3CC4C5CC(O[C@@H]6O[C@H](C)[C@@H](O[C@@H]7O[C@@H](C)[C@H](O)[C@@H](O)[C@H]7O)[C@H](O)[C@H]6O)C6CC(O)CCC6(C)C5CCC4(C)C3C2C)C(O)C1` (stereo partly drawn), the Potency entry in assay [1] and in assay [2] was “inactive” throughout.

On to `CC(=O)O[C@@H]1[C@H](O[C@@H]2O[C@H](CO)[C@@H](O)[C@H](O)[C@H]2O)[C@@H](O[C@@H]2O[C@@H](C)[C@H](O)[C@@H](O[C@@H]3O[C@H](CO)[C@@H](O)[C@H](O)[C@H]3O)[C@H]2O)[C@H](OC(=O)C23CCC4(C)C(=CCC5C6(C)CC(O)C(O[C@@H]7O[C@H](C(=O)O)[C@@H](O)[C@H](O)[C@H]7O)C(C)(C(=O)O)C6CCC54C)C2CC(C)(C)CC3O)O[C@@H]1C` (stereo partly drawn), for which the activity change, negative = inhibition in assay [1] was -6.27% [at 11.2 µM]; in assay [2], -5.68% [at 11.2 µM].

On to `CCOc1cc(C(=O)Nc2ccc(Cl)c(-c3nc4ccccc4[nH]3)c2)cc(OCC)c1OCC`, for which the Potency result in assay [1], in assay [2] and in assay [8] was “inactive” in each case. In addition, the Potency in assay [3] is 18600 nM (active); in assay [5], 16600 nM (active); in assay [9] it was 14800 nM (active).
